In PubChem BioAssay (Tox21):
Several values for one entry are separate records, joined by “and”; a condition that tells them apart may be missing. Identical values can stand only once. Records with an inconclusive call do not appear. A call without a number means that no potency is given here. Some structures have more than one record in an assay (separate samples or runs), and their calls can disagree. Activity calls are given as the source filed them. Unless noted, calls follow the shape of the dose curve; as a rule, active = well fitted curve in the direction sought with a large enough effect in the repeat runs; inconclusive = weak or mixed curves; inactive = no such curve, though single readings can be large; an effect the other way counts as inactive or inconclusive.

Columns and labels:
[1] = Caspase-3/7 induction in HepG2 cells by small molecules, qHTS cell viability counter screen (AID 1346981); also: series mostly up to about 92 µM; nearly all actives have a fitted effect of over 30% in size
In short: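 After a 5-hr attachment period at 37 C and 5% CO2, wild-type HepG2 cells received compounds in DMSO. Sixteen hours later CellTiter-Fluor was dispensed and the fluorescent signal quantified after a further hour.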

[2] = target: Nuclear receptor subfamily 1 group I member 2 (Homo sapiens) (UniProt O75469); assay: Human pregnane X receptor (PXR) small molecule agonists, qHTS assay (AID 1346982); also: nearly all actives have a fitted effect of over 35% in size; also: potency is read from the fitted curve at half-maximal effect
In short: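 Tox21 qHTS; PXR-Luc HepG2; compounds pinned from DMSO; 24 hr, 37 C; ONE-Glo luciferase detection, 30 min room temperature.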

[3] = target: Acetylcholinesterase (Homo sapiens) (UniProt P22303); assay: Acetylcholinesterase (AChE) small molecule antagonists: colormetric cell-based qHTS assay (AID 1347395; calls by dose curve; also: nearly all actives have a fitted effect of over 30% in size; also: potency is read from the fitted curve at half-maximal effect)
Chain of Acetylcholinesterase (Homo sapiens) (P22303 whole entry, looked up): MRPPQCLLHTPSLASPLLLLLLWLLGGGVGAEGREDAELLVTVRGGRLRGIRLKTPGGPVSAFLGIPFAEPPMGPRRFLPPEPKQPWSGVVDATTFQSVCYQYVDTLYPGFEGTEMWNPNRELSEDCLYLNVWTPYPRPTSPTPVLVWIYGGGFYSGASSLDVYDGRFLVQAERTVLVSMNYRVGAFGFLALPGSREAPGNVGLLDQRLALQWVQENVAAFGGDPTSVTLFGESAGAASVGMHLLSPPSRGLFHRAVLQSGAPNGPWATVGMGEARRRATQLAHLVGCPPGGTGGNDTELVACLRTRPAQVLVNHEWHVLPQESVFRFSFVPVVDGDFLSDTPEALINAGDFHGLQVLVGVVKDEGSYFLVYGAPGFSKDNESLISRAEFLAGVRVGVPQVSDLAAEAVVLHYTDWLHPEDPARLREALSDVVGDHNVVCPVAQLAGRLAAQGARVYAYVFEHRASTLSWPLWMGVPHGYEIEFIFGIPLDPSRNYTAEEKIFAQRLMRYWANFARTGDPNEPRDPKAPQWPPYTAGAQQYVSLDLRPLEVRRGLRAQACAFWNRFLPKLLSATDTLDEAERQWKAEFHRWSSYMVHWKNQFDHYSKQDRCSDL
In short: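 SH-SY5Y cells attached overnight, exposed to compound 30 min at 37 C, then given DTNB/acetylthiocholine; after 90 min at 37 C, colorimetric thiocholine read gives cellular AChE activity.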

[4] = target: Acetylcholinesterase (Homo sapiens) (UniProt P22303); assay: Acetylcholinesterase (AChE) small molecule antagonists: enzyme-based qHTS assay (AID 1347397; calls by dose curve; also: nearly all actives have a fitted effect of over 55% in size); conditions: Potency: AChE enzyme activity inhibition
In short: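 Colorimetric DTNB read-out of thiocholine released from acetylthiocholine by recombinant human AChE (50 mU/mL as dispensed). Compounds were preincubated 30 min at RT before substrate/DTNB addition, with a 10 min RT reaction.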

[5] = target: Acetylcholinesterase (Homo sapiens) (UniProt P22303); assay: Acetylcholinesterase (AChE) small molecule antagonists: fluorescence cell-based qHTS assay (AID 1347398; calls by dose curve; also: nearly all actives have a fitted effect of over 50% in size); conditions: Potency: AChE activity
In short: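 SH-SY5Y, 2,000 cells/well, attached overnight; cmpd 30 min 37 C; acetylthiocholine/Thiolite Green cocktail 40 min RT; fluorescence Ex/Em 490/520 nm.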

[6] = target: Acetylcholinesterase (Homo sapiens) (UniProt P22303); assay: Acetylcholinesterase (AChE) small molecule antagonists: enzyme-based qHTS assay with human liver microsomes (AID 1347399; calls by dose curve; also: nearly all actives have a fitted effect of over 60% in size); conditions: Potency: qHTS inhibition
In short: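 Recombinant human AChE (50 mU/mL in the enzyme mix) and human liver microsomes (0.25 mg/mL final) were preincubated with compound and NADPH (0.25 mg/mL final) for 30 min at 37 C. Acetylthiocholine/DTNB was then added; thiocholine was read colorimetrically after 10 min at room temperature.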

[7] = target: Cytochrome P450 2D6 (Homo sapiens) (UniProt P10635); assay: Cytochrome P450 Family 2 Subfamily D Member 6 (CYP2D6) small molecule antagonists: luciferase reporter qHTS assay (AID 1671196); also: nearly all actives have a fitted effect of over 50% in size; also: potency is read from the fitted curve at half-maximal effect
Chain of Cytochrome P450 2D6 (Homo sapiens) (P10635 whole entry, looked up): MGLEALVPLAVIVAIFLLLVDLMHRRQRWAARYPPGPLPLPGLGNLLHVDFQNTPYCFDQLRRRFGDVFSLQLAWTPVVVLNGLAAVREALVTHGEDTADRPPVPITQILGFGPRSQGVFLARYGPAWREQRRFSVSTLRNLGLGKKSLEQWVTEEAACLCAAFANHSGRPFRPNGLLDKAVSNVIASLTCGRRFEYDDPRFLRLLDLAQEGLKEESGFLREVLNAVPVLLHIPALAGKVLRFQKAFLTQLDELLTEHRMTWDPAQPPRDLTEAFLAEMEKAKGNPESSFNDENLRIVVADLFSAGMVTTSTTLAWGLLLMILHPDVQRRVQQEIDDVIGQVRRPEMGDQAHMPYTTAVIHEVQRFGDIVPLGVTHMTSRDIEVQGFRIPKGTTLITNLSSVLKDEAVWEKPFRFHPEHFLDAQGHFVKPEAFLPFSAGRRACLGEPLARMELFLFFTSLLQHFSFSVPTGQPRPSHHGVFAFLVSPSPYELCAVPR
In short: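 Room-temperature luminescent CYP2D6 activity assay: compound preincubated 10 min with enzyme–substrate mix, NADPH-initiated reaction 1 h, detection reagent 20 min before reading.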

[8] = target: Cytochrome P450 2C19 (Homo sapiens) (UniProt P33261); assay: Cytochrome P450 Family 2 Subfamily C Member 19 (CYP2C19) small molecule antagonists: luciferase reporter qHTS assay (AID 1671197); also: nearly all actives have a fitted effect of over 65% in size; also: potency is read from the fitted curve at half-maximal effect
Chain of Cytochrome P450 2C19 (Homo sapiens) (P33261 whole entry, looked up): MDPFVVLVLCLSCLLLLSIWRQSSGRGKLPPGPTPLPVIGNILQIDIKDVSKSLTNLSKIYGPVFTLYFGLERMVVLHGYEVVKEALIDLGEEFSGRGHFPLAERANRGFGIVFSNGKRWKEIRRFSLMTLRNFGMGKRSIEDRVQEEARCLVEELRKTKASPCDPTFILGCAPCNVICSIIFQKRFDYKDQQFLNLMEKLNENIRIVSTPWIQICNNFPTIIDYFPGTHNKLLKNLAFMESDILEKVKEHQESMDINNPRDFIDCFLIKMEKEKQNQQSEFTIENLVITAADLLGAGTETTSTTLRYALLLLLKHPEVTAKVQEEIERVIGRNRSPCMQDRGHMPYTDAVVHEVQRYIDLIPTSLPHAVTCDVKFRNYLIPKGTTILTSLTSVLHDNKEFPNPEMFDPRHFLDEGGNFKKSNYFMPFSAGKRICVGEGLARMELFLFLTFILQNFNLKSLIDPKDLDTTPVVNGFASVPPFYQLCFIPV
In short: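 Compounds were tested on CYP2C19 activity via proluciferin conversion to luciferin. The 37C, 1 h reaction followed NADPH addition; detection reagent stopped it.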

[9] = target: Cytochrome P450 2C9 (Homo sapiens) (UniProt P11712); assay: Cytochrome P450 Family 2 Subfamily C Member 9 (CYP2C9) small molecule antagonists: luciferase reporter qHTS assay (AID 1671198); also: nearly all actives have a fitted effect of over 50% in size; also: potency is read from the fitted curve at half-maximal effect
Chain of Cytochrome P450 2C9 (Homo sapiens) (P11712 whole entry, looked up): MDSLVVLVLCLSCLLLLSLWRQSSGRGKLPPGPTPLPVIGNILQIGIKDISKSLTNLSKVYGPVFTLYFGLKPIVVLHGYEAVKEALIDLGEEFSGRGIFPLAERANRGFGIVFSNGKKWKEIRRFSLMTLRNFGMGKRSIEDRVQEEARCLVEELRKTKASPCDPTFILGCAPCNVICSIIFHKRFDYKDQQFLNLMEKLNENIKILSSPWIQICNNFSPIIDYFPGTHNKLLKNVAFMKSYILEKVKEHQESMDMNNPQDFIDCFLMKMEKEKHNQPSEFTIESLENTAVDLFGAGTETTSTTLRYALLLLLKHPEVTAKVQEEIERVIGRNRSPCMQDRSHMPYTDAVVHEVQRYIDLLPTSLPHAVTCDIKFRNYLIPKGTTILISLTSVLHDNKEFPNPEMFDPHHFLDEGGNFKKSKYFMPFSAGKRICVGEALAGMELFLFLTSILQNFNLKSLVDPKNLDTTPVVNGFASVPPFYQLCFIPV
In short: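 P450-Glo proluciferin substrate with CYP2C9 enzyme; 10 min RT preincubation, then NADPH regeneration 1 h at 37C; luciferin detection reagent 20 min RT, luminescence in relative luminescence units.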

[10] = target: Cytochrome P450 1A2 (Homo sapiens) (UniProt P05177); assay: Cytochrome P450 Family 1 Subfamily A Member 2 (CYP1A2) small molecule antagonists: luciferase reporter qHTS assay (AID 1671199); also: nearly all actives have a fitted effect of over 50% in size; also: potency is read from the fitted curve at half-maximal effect
Chain of Cytochrome P450 1A2 (Homo sapiens) (P05177 whole entry, looked up): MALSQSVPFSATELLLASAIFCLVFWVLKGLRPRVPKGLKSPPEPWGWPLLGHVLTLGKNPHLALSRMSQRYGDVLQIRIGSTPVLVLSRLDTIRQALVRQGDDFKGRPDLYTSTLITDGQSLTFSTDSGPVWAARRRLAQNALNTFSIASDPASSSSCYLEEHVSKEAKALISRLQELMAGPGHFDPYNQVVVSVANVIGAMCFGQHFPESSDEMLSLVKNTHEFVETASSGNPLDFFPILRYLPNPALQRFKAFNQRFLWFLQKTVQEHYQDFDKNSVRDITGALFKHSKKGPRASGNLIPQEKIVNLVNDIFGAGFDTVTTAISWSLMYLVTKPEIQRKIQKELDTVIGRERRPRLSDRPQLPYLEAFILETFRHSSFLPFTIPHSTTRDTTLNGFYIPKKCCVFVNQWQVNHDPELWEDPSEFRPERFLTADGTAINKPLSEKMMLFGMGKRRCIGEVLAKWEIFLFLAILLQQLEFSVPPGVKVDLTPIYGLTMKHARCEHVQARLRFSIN
In short: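 Room-temperature CYP1A2 reaction with proluciferin substrate: compounds added from DMSO, 10 min preincubation, NADPH regeneration for 1 h. Luciferin detection reagent then added; luminescence recorded as RLU.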

[11] = target: Voltage-gated inwardly rectifying potassium channel KCNH2 (Homo sapiens) (UniProt Q12809); assay: Human Ether-a-go-go-Related Gene (hERG) channel small molecule antagonists: fluorescence cell-based qHTS assay (AID 1671200)
Chain of Voltage-gated inwardly rectifying potassium channel KCNH2 (Homo sapiens) (Q12809 whole entry, looked up): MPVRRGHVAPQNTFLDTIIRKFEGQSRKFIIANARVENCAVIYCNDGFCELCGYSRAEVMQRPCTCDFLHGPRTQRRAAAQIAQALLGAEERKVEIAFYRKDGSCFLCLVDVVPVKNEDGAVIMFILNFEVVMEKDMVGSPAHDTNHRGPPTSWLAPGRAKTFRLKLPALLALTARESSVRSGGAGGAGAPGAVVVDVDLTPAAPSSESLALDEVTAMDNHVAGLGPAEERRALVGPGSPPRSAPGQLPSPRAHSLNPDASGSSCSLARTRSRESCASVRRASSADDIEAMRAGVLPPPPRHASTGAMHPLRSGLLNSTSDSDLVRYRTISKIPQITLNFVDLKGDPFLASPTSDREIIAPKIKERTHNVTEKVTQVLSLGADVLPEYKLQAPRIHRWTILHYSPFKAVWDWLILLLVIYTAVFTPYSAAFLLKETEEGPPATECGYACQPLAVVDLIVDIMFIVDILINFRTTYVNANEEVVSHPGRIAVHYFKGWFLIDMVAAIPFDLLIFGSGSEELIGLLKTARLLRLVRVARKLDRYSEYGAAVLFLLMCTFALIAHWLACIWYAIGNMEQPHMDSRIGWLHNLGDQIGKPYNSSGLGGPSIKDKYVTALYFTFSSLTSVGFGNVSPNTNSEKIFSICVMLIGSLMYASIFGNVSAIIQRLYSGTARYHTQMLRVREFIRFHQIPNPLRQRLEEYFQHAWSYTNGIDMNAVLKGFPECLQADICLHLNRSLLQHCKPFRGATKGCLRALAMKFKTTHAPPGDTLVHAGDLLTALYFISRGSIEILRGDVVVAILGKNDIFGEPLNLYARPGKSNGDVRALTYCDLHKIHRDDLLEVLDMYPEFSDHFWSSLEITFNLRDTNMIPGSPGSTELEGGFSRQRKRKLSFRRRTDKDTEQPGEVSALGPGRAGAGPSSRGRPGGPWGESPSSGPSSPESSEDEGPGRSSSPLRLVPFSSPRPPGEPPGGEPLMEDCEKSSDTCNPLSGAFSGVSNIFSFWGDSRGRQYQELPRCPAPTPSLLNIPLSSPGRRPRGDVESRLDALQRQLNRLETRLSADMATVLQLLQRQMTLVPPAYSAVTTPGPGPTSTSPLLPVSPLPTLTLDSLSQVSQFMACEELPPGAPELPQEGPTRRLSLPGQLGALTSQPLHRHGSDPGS
In short: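 hERG-U2OS cells plated overnight at 37 C, loaded with FluxOR II dye 1 h at RT in dark; after 10 min, thallium stimulus added. Fluorescence (480/540 nm) read kinetically for 2 min at 1 s intervals.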

[12] = target: Cytochrome P450 3A4 (Homo sapiens) (UniProt P08684); assay: Cytochrome P450 Family 3 Subfamily A Member 4 (CYP3A4) small molecule antagonists: luciferase reporter qHTS assay (AID 1671201); also: nearly all actives have a fitted effect of over 50% in size; also: potency is read from the fitted curve at half-maximal effect
Chain of Cytochrome P450 3A4 (Homo sapiens) (P08684 whole entry, looked up): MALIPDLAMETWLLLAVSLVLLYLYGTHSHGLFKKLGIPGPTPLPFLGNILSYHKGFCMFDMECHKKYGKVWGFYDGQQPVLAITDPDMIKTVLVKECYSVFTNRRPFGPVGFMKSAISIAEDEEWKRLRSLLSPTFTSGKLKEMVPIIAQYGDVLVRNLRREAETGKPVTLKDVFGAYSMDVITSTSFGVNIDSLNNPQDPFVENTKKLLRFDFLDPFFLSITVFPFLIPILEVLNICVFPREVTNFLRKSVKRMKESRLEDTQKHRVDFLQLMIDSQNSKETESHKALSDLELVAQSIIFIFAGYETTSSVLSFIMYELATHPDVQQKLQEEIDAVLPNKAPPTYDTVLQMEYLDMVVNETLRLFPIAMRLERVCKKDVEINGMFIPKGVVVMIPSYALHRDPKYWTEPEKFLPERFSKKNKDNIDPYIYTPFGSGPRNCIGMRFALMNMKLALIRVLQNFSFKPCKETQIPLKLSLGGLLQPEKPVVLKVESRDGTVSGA
In short: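 P450-Glo CYP3A4 luminescent assay: compounds preincubated 10 min at room temperature with enzyme and proluciferin substrate, NADPH regeneration added, 1 h room-temperature reaction, stopped with luciferin detection reagent; luminescence read after 20 min. Ketoconazole positive control.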

[13] = target: Nuclear receptor subfamily 1 group I member 2 (Rattus norvegicus) (UniProt Q9R1A7); assay: Rat pregnane X receptor (rPXR) activation by small molecules, qHTS assay (AID 1346983); conditions: rPXR luciferase reporter cells, One-Glo luminescence, 24 h; stronger effect = higher value; also: nearly all actives have a fitted effect of over 20% in size
Chain of Nuclear receptor subfamily 1 group I member 2 (Rattus norvegicus) (Q9R1A7 whole entry, looked up): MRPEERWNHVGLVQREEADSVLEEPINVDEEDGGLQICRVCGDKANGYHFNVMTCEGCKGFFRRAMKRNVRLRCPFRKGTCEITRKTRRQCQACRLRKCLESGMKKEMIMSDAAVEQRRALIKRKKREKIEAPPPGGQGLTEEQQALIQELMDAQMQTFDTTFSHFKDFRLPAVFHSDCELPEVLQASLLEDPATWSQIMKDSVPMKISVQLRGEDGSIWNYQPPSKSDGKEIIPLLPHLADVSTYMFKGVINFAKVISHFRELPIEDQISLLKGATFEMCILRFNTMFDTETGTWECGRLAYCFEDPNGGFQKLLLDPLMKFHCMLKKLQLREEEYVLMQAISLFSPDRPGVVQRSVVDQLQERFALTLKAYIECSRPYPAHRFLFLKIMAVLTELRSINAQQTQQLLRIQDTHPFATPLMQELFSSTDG
In short: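 Cell-based rPXR activation assay: rPXR cells, 2,000 per well, rested 5hr at 37 C, then exposed to compounds in DMSO for 24 hr at 37 C. Luciferase activity read by One-Glo luminescence after 30 min at room temperature.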

[14] = target: Nuclear receptor subfamily 1 group I member 2 (Homo sapiens) (UniProt O75469); assay: CYP3A4 induction through human pregnane X receptor (PXR) by small molecules, qHTS assay (AID 1346984); also: nearly all actives have a fitted effect of over 40% in size
In short: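 Cells (DPX-2; HepG2 with PXR element plus CYP3A4-promoter luciferase) settled 5hr, then were treated 24hr at 37C. A 3hr, 3uM-final Luciferin-IPA step preceded luminescence measurement with One-Glo.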

[15] = target: Nuclear receptor subfamily 1 group I member 2 (Homo sapiens) (UniProt O75469); assay: Human pregnane X receptor (PXR) activation by small molecules, qHTS assay (AID 1346985); also: nearly all actives have a fitted effect of over 40% in size
In short: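 DPX-2 cells (HepG2 co-transfected with a PXR response element and a CYP3A4-promoter luciferase construct) were seeded at 2,000 per well, rested 5 hr at 37C, then exposed to DMSO-dissolved compounds for 24 hr. Activation was read as luciferase luminescence.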

Compound	Potency [1]	Potency [2]	Potency [3]	Potency [4]	Potency [5]	Potency [6]	Potency [7]	Potency [8]	Potency [9]	Potency [10]	Potency [11]	Potency [12]	max activation [13]	outcome [14]	Potency [15]
CC(C)(C)OOC(C)(C)C	inactive	inactive	inactive	inactive	inactive	inactive	inactive	inactive	inactive	inactive	inactive	inactive	–	–	–
Cc1ccc([N+](=O)[O-])cc1C	inactive	inactive	inactive	inactive	inactive	inactive	inactive	inactive	inactive	inactive	inactive	inactive	–	–	–
CN(C)[C@@H]1C(=O)C(C(N)=O)=C(O)[C@@]2(O)C(=O)C3=C(O)c4c(O)cccc4[C@@](C)(O)[C@H]3C[C@@H]12	inactive	inactive	–	–	–	–	31.8 µM (active) and inactive and 19.5 µM (active)	inactive	–	–	inactive	inactive	-1.09% (inactive)	inactive	inactive
CCNc1nc(NC(C)C)nc(SC)n1	inactive	54.8 µM (active) and 24.3 µM (active)	inactive	inactive	inactive	inactive	inactive	–	inactive	8.02 µM (active) and 11.2 µM (active)	inactive	inactive	–	–	–
[N-]=[N+]=[N-]	inactive	inactive	inactive	inactive	inactive	inactive	38.6 µM (active) and inactive	24.4 µM (active) and 50.2 µM (active)	38.6 µM (active) and 35.6 µM (active)	43.3 µM (active) and inactive	inactive	inactive	–	–	–
Cc1cc(-c2cc(C)c(N)c(C)c2)cc(C)c1N	inactive	54.6 µM (active) and 26.8 µM (active)	inactive	–	inactive	inactive	22.5 µM (active) and 15.6 µM (active)	10.1 µM (active) and 8.78 µM (active)	40 µM (active) and 22 µM (active)	712 nM (active) and 311 nM (active)	inactive	34.9 µM (active)	–	–	–
CC(C)(Cl)Cl	inactive	inactive	inactive	–	inactive	inactive	inactive	40.6 µM (active) and 71 µM (active)	inactive	inactive and 44.8 µM (active)	inactive	inactive	–	–	–
OC(O)C(Cl)(Cl)Cl	inactive	–	–	–	–	–	inactive	inactive	–	inactive	inactive	inactive	-1.41% (inactive)	inactive	inactive
Cc1cc(Cl)ccc1O	inactive	inactive	inactive	–	inactive	inactive	19.4 µM (active) and 12.6 µM (active)	–	–	30.8 µM (active) and 31.7 µM (active)	inactive	inactive	–	–	–
COP(N)(=O)SC (stereo unspecified)	inactive	inactive	–	–	–	inactive	inactive	39.3 µM (active) and inactive	–	inactive	inactive	inactive	–	–	–
CN=C=S	inactive	30.9 µM (active) and inactive	inactive	–	–	inactive	inactive	80.4 µM (active) and inactive	inactive	40.3 µM (active)	inactive	inactive	–	–	–
O=C(NC(=O)c1c(F)cccc1F)Nc1cc(Cl)c(OC(F)(F)C(F)C(F)(F)F)cc1Cl (stereo unspecified)	inactive	–	inactive	–	–	inactive	inactive	10 µM (active) and 34.7 µM (active)	11.2 µM (active) and 17.4 µM (active)	inactive	inactive	inactive	-1.37% (inactive)	inactive	inactive
O=NN1CCCC1	inactive	inactive	13.2 µM (active) and inactive	–	–	inactive	inactive	33.2 µM (active) and inactive	inactive	33.2 µM (active) and inactive	inactive	inactive	–	–	–
CCNc1nc(NC(C)(C)C)nc(SC)n1	inactive	30.2 µM (active) and 48.6 µM (active)	inactive	–	inactive	inactive	inactive	17.6 µM (active) and 39.9 µM (active)	inactive	7.01 µM (active) and 7.96 µM (active)	inactive	inactive	–	–	–
O=c1n(Cl)c(=O)n(Cl)c(=O)n1Cl	inactive	–	inactive	inactive	–	inactive	inactive	inactive	inactive	inactive	inactive	inactive	0.0046% (inactive)	inactive	inactive
C1CN2CCN1CC2	inactive	inactive	inactive	inactive	–	inactive	inactive	inactive	inactive	inactive	inactive	inactive	–	–	–
Cc1ccc(N)cc1N	inactive	inactive	inactive	–	–	inactive	30.9 µM (active) and 31.7 µM (active)	34.6 µM (active) and 31.7 µM (active)	34.6 µM (active) and 39.9 µM (active)	30.9 µM (active) and 35.6 µM (active)	inactive	30.9 µM (active)	–	–	–
